From PubChem BioAssay
Active and inactive are the calls of the source.

Experiments:
Albumin (Bos taurus) = Albumin (Bos taurus) (UniProt P02769); assay: compounds binding labelled BSA control protein – biochemical, small-molecule microarray, Alexa647 label, 635/667 nm fluorescence, artefact control for SMM control protein annotation, profiling panel (AID 1118); details: BSA-A647 binding, fluorescence 635 nm, higher = more signal;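 further: score merges 667 nm emission intensity and signal-to-noise per printed compound spot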
Chain of Albumin (Bos taurus) (P02769 whole entry, looked up): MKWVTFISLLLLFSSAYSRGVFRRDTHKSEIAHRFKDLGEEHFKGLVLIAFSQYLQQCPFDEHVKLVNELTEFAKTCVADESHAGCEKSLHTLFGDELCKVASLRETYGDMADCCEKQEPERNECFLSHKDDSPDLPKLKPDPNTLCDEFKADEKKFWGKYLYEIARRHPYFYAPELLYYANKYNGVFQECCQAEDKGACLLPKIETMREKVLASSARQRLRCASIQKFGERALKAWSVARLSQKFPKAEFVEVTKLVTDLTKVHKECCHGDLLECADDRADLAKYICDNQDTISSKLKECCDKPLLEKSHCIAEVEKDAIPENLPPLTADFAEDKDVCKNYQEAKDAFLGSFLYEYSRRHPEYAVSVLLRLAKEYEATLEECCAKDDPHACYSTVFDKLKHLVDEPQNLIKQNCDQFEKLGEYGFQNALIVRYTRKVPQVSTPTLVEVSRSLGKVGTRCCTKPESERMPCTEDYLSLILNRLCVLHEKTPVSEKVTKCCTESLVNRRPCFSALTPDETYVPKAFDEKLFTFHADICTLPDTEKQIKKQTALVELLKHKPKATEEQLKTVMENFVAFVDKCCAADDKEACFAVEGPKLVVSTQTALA

[1] = probe aXIP binding to arrayed compounds – biochemical, NeuroSMM set, 635/667 nm fluorescence, primary screen (AID 1119); details: small-molecule microarray, higher = more signal, called active from +8 up or from −8 down;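 further: probe is the protein aXip251-270 applied at 1 µg/mL to compound-printed slides; binding of probe to printed compounds measured as 667 nm fluorescence plus signal to noise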
[2] = probe aNOTCH3 binding on compound microarray – biochemical, small-molecule microarray, 635/667 nm fluorescence, primary screen (AID 1120); details: higher = more signal;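 further: probe is a biotin-tagged antibody raised against NOTCH3 rather than NOTCH3 protein; score merges spot fluorescence near 667 nm with spot signal to noise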
[3] = probe aNOTCH2 binding on compound microarray – biochemical, small-molecule microarray, 635/667 nm fluorescence, primary screen (AID 1121); details: higher = more signal;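 further: score merges feature fluorescence read at 667 nm with its signal to noise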
[4] = target: Carbonic anhydrase 2 (Homo sapiens) (UniProt P00918); assay: compounds binding carbonic anhydrase 2 – biochemical, small-molecule microarray, Alexa647-labelled CAII, profiling panel (AID 1122); details: CAII-A647 binding fluorescence, higher = more signal
[5] = COS7 lysate on small-molecule microarray, probe aHis, 635 nm (AID 1123); details: COS7 cell lysate, fluorescence, higher = more signal;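 further: z-score combines 667nm fluorescence intensity with signal-to-noise per printed compound spot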
[6] = probe aLAP1 signal on lysate-treated microarray – cell lysate, small-molecule microarray, COS7 lysate, primary screen (AID 1124); details: probe aLAP1, fluorescence, higher = more signal;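 further: lysate comes from COS7 cells expressing LAP1 and is applied at 0.3 µg/mL; score merges spot fluorescence near 667 nm with signal-to-noise over triplicate slides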
Sam68 (KHDRBS1) = assay: compounds binding KHDRBS1 protein – biochemical, small-molecule microarray, 635 nm fluorescence, primary screen (AID 1125); details: higher = more signal;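 further: score merges 667 nm channel intensity with signal to noise over triplicate slides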
[7] = test system: Chordin-like protein 2 (CHRDL2); assay: compounds binding chordin-like 2 – biochemical, small-molecule microarray, 635 nm fluorescence, primary screen (AID 1126); details: fluorescence 635 nm, higher = more signal;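 further: printed compound slides probed with Chrdl2 protein at 4 µg/mL for 1 h at 4 C; score merges 667 nm emission intensity with signal to noise over three replicate slides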
[8] = target: Concanavalin-A (Canavalia ensiformis) (UniProt P02866); assay: compounds binding concanavalin A lectin – biochemical, small-molecule microarray, Alexa647 label, 635 nm, artefact control for SMM control protein annotation, primary screen (AID 1127); details: ConA-A647 binding fluorescence, higher = more signal;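 further: z combines 667 nm emission intensity with signal-to-noise across three replicate slides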
Chain of Concanavalin-A (Canavalia ensiformis) (P02866 whole entry, looked up): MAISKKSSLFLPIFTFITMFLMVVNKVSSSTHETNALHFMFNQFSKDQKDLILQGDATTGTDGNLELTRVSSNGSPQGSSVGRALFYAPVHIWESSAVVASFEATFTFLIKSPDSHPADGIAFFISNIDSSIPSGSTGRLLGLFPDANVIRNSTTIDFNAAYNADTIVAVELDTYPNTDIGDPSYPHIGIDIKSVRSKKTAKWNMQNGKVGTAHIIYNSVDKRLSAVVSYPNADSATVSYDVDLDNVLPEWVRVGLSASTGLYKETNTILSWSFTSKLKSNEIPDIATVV

Q: With `C[C@]1(C(=O)O)c2ccccc2C(=O)N(Cc2ccccc2)[C@H]1c1ccc(CO)cc1` as the molecule, how does the composite z-score (Albumin (Bos taurus)) read?
A: Its composite z-score is -0.408.

Q: What about the composite Z-score [1] of the same molecule?
A: Its composite Z-score is 0.174 (inactive).

Q: What about the composite z-score [2] of the same molecule?
A: Its composite z-score is -0.236.

Q: And the composite z-score [3]?
A: Its composite z-score is -0.0859.

Q: What about the composite z-score [4] of the same molecule?
A: The composite z-score was 0.756.

Q: What about the composite z-score [5] of the same molecule?
A: The composite z-score was 0.096.

Q: And the composite z-score [6]?
A: The composite z-score was -0.581.

Q: And the composite z-score (Sam68 (KHDRBS1))?
A: The composite z-score was -1.45.

Q: And the composite z-score [7]?
A: The composite z-score was -1.48.

Q: What about the composite z-score [8] of the same molecule?
A: Its composite z-score is -1.34.

Q: With `CC(C)c1ccc(NN2C(C(O)c3ccco3)C=CC3C(=O)N(c4ccccc4)C(=O)C32)cc1` (stereo not given) as the molecule, how does the composite z-score (Albumin (Bos taurus)) read?
A: The composite z-score was 0.488.

Q: What about the composite Z-score [1] of the same molecule?
A: The composite Z-score was 0.204 (inactive).

Q: And the composite z-score [2]?
A: Its composite z-score is 0.133.

Q: What about the composite z-score [3] of the same molecule?
A: Its composite z-score is 0.124.

Q: What about the composite z-score [4] of the same molecule?
A: Its composite z-score is 0.762.

Q: And the composite z-score [5]?
A: The composite z-score was 2.18.

Q: What about the composite z-score [6] of the same molecule?
A: Its composite z-score is 0.219.

Q: And the composite z-score (Sam68 (KHDRBS1))?
A: Its composite z-score is 1.14.

Q: What about the composite z-score [7] of the same molecule?
A: Its composite z-score is -0.394.

Q: What about the composite z-score [8] of the same molecule?
A: Its composite z-score is 1.17.

Q: For `C=CCNC(=O)[C@@H]1[C@H]2C(=O)O[C@H](c3ccccc3)[C@H](c3ccccc3)N2[C@H](c2ccccc2OCCO)[C@@]12C(=O)N(C(=O)OCCOC)c1ccc(C#CC3=CCCCC3)cc12`, which composite z-score (Albumin (Bos taurus)) is on record?
A: Its composite z-score is 0.706.

Q: What about the composite Z-score [1] of the same molecule?
A: Its composite Z-score is 2.45 (inactive).

Q: And the composite z-score [2]?
A: The composite z-score was -0.0699.

Q: And the composite z-score [3]?
A: Its composite z-score is -0.0664.

Q: What about the composite z-score [4] of the same molecule?
A: Its composite z-score is 0.467.

Q: What about the composite z-score [5] of the same molecule?
A: Its composite z-score is 1.76.

Q: What about the composite z-score [6] of the same molecule?
A: The composite z-score was -0.218.

Q: What about the composite z-score (Sam68 (KHDRBS1)) of the same molecule?
A: The composite z-score was 1.28.

Q: And the composite z-score [7]?
A: The composite z-score was 0.741.

Q: What about the composite z-score [8] of the same molecule?
A: The composite z-score was 1.12.

Q: For `O=C1NCC(=O)N2[C@@H]1C[C@@H](C(=O)O)[C@H]2c1ccc(O)cc1`, which composite z-score (Albumin (Bos taurus)) is on record?
A: Its composite z-score is -0.575.

Q: And the composite Z-score [1]?
A: The composite Z-score was -0.0127 (inactive).

Q: What about the composite z-score [2] of the same molecule?
A: Its composite z-score is 0.0397.

Q: And the composite z-score [3]?
A: Its composite z-score is -0.14.

Q: What about the composite z-score [4] of the same molecule?
A: The composite z-score was 0.165.

Q: And the composite z-score [5]?
A: Its composite z-score is 2.25.

Q: And the composite z-score [6]?
A: The composite z-score was 0.0452.

Q: What about the composite z-score (Sam68 (KHDRBS1)) of the same molecule?
A: Its composite z-score is 1.31.

Q: What about the composite z-score [7] of the same molecule?
A: The composite z-score was 1.48.

Q: What about the composite z-score [8] of the same molecule?
A: Its composite z-score is 1.07.

Q: With `O=c1cccc(-c2cccc(Cl)c2)o1` as the molecule, how does the composite z-score (Albumin (Bos taurus)) read?
A: The composite z-score was 0.271.

Q: And the composite Z-score [1]?
A: The composite Z-score was 1.25 (inactive).

Q: And the composite z-score [2]?
A: Its composite z-score is -0.0164.

Q: And the composite z-score [3]?
A: Its composite z-score is -0.161.

Q: And the composite z-score [4]?
A: The composite z-score was -0.0655.

Q: And the composite z-score [5]?
A: Its composite z-score is 0.043.

Q: And the composite z-score [6]?
A: Its composite z-score is 0.275.

Q: What about the composite z-score (Sam68 (KHDRBS1)) of the same molecule?
A: Its composite z-score is 0.159.

Q: And the composite z-score [7]?
A: The composite z-score was 0.0809.

Q: And the composite z-score [8]?
A: The composite z-score was 0.164.

Q: With `CC[C@@H]1[C@H]2C3C(=O)N(CC)C(=O)C3CC(=O)[C@H]2[C@H](c2ccc(C)cc2)N1S(=O)(=O)c1ccc(C)cc1` (stereo not given in full) as the molecule, how does the composite z-score (Albumin (Bos taurus)) read?
A: The composite z-score was 0.779.

Q: What about the composite Z-score [1] of the same molecule?
A: The composite Z-score was -0.337 (inactive).

Q: What about the composite z-score [2] of the same molecule?
A: Its composite z-score is 0.0271.

Q: And the composite z-score [3]?
A: The composite z-score was -0.0468.

Q: And the composite z-score [4]?
A: The composite z-score was 0.512.

Q: What about the composite z-score [5] of the same molecule?
A: The composite z-score was 1.21.

Q: What about the composite z-score [6] of the same molecule?
A: The composite z-score was -0.357.

Q: What about the composite z-score (Sam68 (KHDRBS1)) of the same molecule?
A: The composite z-score was 1.33.

Q: And the composite z-score [7]?
A: The composite z-score was -0.49.

Q: What about the composite z-score [8] of the same molecule?
A: The composite z-score was 0.914.

Q: For `Cc1ccc(S[C@]2(C(=O)NC3CC3)CC(=O)N(Cc3ccccc3Cl)[C@@H]2c2ccc(CO)cc2I)cc1`, which composite z-score (Albumin (Bos taurus)) is on record?
A: Its composite z-score is 0.257.

Q: And the composite Z-score [1]?
A: The composite Z-score was 0.331 (inactive).

Q: And the composite z-score [2]?
A: The composite z-score was -0.0967.

Q: What about the composite z-score [3] of the same molecule?
A: The composite z-score was -0.0419.

Q: And the composite z-score [4]?
A: Its composite z-score is 0.68.

Q: And the composite z-score [5]?
A: The composite z-score was 2.52.

Q: And the composite z-score [6]?
A: Its composite z-score is 0.944.

Q: What about the composite z-score (Sam68 (KHDRBS1)) of the same molecule?
A: The composite z-score was 1.13.

Q: What about the composite z-score [7] of the same molecule?
A: Its composite z-score is 0.506.

Q: And the composite z-score [8]?
A: The composite z-score was 0.904.

Q: What does the source list for `O=C1c2ccccc2[C@@]2(Cc3ccccc3N(C3CC3)C2=O)[C@H](c2ccc(CO)cc2)N1C1CCCCC1`?
A: composite z-score (Albumin (Bos taurus)): 0.804; composite Z-score [1]: -0.481 (inactive); composite z-score [2]: -0.125; composite z-score [3]: -0.0804; composite z-score [4]: 0.269; composite z-score [5]: 0.154; composite z-score [6]: 0.586; composite z-score (Sam68 (KHDRBS1)): -0.728; composite z-score [7]: -0.431; composite z-score [8]: -1.02

Q: Which composite z-score (Albumin (Bos taurus)) does the source give for `C=CCOC(=O)[C@H]1[C@@H]2C(=O)O[C@@H](c3ccccc3)[C@@H](c3ccccc3)N2[C@@H](c2ccc(OCCOC(=O)[C@H]3C[C@H]4C(=O)N[C@@H](CCCC[N+](C)(C)C)C(=O)N4[C@H]3c3cccc(OCCO)c3)cc2)[C@]12C(=O)Nc1ccc(I)cc12` here?
A: The composite z-score was -0.0737.

Q: What about the composite Z-score [1] of the same molecule?
A: The composite Z-score was 0.197 (inactive).

Q: What about the composite z-score [2] of the same molecule?
A: The composite z-score was -0.208.

Q: What about the composite z-score [3] of the same molecule?
A: Its composite z-score is -0.161.

Q: What about the composite z-score [4] of the same molecule?
A: Its composite z-score is 0.108.

Q: And the composite z-score [5]?
A: The composite z-score was 0.365.

Q: What about the composite z-score [6] of the same molecule?
A: Its composite z-score is 0.072.

Q: What about the composite z-score (Sam68 (KHDRBS1)) of the same molecule?
A: Its composite z-score is 0.489.

Q: And the composite z-score [7]?
A: The composite z-score was 0.578.

Q: What about the composite z-score [8] of the same molecule?
A: Its composite z-score is 1.13.

Q: With `NCCCCCCNC(=O)[C@@H]1C[C@@H]2C(=O)N3CCC[C@H]3C(=O)N2[C@@H]1c1ccc(O)cc1` as the molecule, how does the composite z-score (Albumin (Bos taurus)) read?
A: Its composite z-score is 0.654.

Q: What about the composite Z-score [1] of the same molecule?
A: The composite Z-score was -0.259 (inactive).

Q: What about the composite z-score [2] of the same molecule?
A: Its composite z-score is -0.0647.

Q: And the composite z-score [3]?
A: Its composite z-score is -0.182.

Q: What about the composite z-score [4] of the same molecule?
A: Its composite z-score is 0.291.

Q: What about the composite z-score [5] of the same molecule?
A: The composite z-score was 1.32.

Q: And the composite z-score [6]?
A: Its composite z-score is 0.81.

Q: What about the composite z-score (Sam68 (KHDRBS1)) of the same molecule?
A: The composite z-score was 1.25.

Q: What about the composite z-score [7] of the same molecule?
A: Its composite z-score is 0.417.

Q: And the composite z-score [8]?
A: Its composite z-score is 1.15.

Q: With `O=C1OCCC=C[C@H]2OC34C=CCN(c5ccc(Cl)cc5)C(=O)[C@H]3N(CCCCCO)C(=O)[C@@H]4C12` (stereo not given in full) as the molecule, how does the composite z-score (Albumin (Bos taurus)) read?
A: Its composite z-score is 0.772.

Q: And the composite Z-score [1]?
A: The composite Z-score was 0.728 (inactive).

Q: What about the composite z-score [2] of the same molecule?
A: Its composite z-score is -0.0663.

Q: And the composite z-score [3]?
A: The composite z-score was -0.0714.

Q: And the composite z-score [4]?
A: The composite z-score was 0.873.

Q: What about the composite z-score [5] of the same molecule?
A: The composite z-score was 0.848.

Q: And the composite z-score [6]?
A: Its composite z-score is 0.281.

Q: What about the composite z-score (Sam68 (KHDRBS1)) of the same molecule?
A: The composite z-score was 0.25.

Q: What about the composite z-score [7] of the same molecule?
A: The composite z-score was -0.27.

Q: And the composite z-score [8]?
A: The composite z-score was -1.21.
